Inconclusive results are not listed. A call without a number means that no potency is given here. Calls of active or inactive are those of the source. Calls follow the shape of the dose curve; as a rule, active = well fitted activation curve with a large enough effect; inconclusive = small, poorly fitted or top-dose-only effect, or another doubt; inactive = no such curve, though single readings can be large or run the other way.

We go through 40 compounds from PubChem BioAssay (NCATS).
Potency is read from the fitted curve at half-maximal effect.

The target of the assay is Rap guanine nucleotide exchange factor 3 (Homo sapiens) (UniProt O95398). The experiment in a line: Counterscreen qHTS for agonist of cAMP-regulated guanine nucleotide exchange factor 3 (EPAC1) (AID 1645889). Also: nearly all actives have a fitted effect of over 40% in size. The following applies: EPAC1 Rap1B-BODIPY-GDP exchange, fluorescence; series mostly up to 154 µM. From the text:
Assay Provider (PI): Xiaodong Cheng Ph.D. The University of Texas Medical Branch, […], TX MLPCN Grant: NS066510 In multi-cellular eukaryotic organisms, the effects of cAMP are transduced by two ubiquitously-expressed intracellular cAMP receptors, the classic protein kinase A/cAMP-dependent protein kinase (PKA/cAPK) and the more recently discovered exchange protein directly activated by cAMP/cAMP-regulated guanine nucleotide exchange factor (EPAC/cAMP-GEF). Both PKA and EPAC are ubiquitously expressed in all tissues, and an increase in intracellular cAMP levels will lead to the activation of both PKA and EPAC. Therefore, careful dissections of the individual role and relative contribution of EPAC and PKA within the overall cAMP signaling in various model systems are critical for further elucidating the mechanism of cAMP signaling. To date no EPAC-specific antagonists and agonist, as well as isoform-specific agonists have been reported, and developing EPAC-specific pharmacological probes to determine the physiological functions that EPAC play in the overall cAMP-mediated signaling remains a major challenge within the research field. Furthermore, identified regulators of EPAC may lead to new mechanism-based therapeutic strategies specifically targeting the EPAC / cAMP-signaling components as EPAC has been implicated to play important roles in major human pathological conditions such as diabetes, heart disease, and cancer. This qHTS will be used to screen the Molecular Libraries Small Molecule Repository (MLSMR) as a concentration-titration series using the NCGC unique quantitative screening (qHTS) platform to find activators for EPAC1. In addition, this assay will also be used as a counterscreen for the EPAC2 qHTS. This fluorescent based assay is developed and validated for EPAC1 that measures exchange using EPAC effector Rap1 complex with BODIPY-GDP, a GDP analog with a tethered fluorophores. Activators are identified by monitoring the change in fluorescence signal as the exchanged free BODIPY-GDP has a reduced fluorescence compared to Rap1-bound BODIPY-GDP. Increase in signal (activation) is the desired outcome for the EPAC1 agonist while no activity in this assay is desired for the EPAC2 agonist counterscreen. Reference: [1] de Rooij, J., Zwartkruis, F. J., Verheijen, M. H., Cool, R. H., Nijman, S. M., Wittinghofer, A., and Bos, J.L. (1998) Nature 396, 474-477. Kawasaki, H., Springett, G. M., Mochizuki, N., Toki, S., Nakaya, M., Matsuda, M., Housman, D. E., and Graybiel, A. M. (1998) Science 282, 2275-2279.
EPAC1 Counterscreen PROTOCOL TABLE SEQUENCE No. (e.g., 1, 2, 3, etc.); […] (e.g., Cells, Incubation, Reagent, etc.); VALUE and DESCRIPTION. 1. Reagent. 3 uL. [1x] 250 nM Rap1B-BODIPY-GDP, and 50 uM GDP. 2a. Compound. 23 nL. Control 6,572 uM cAMP (working concentration). 2b, 2c. Compound. 23 nL. Control activator and inhibitor; 234 - 30,000 uM cAMP and 16.4 - 10,000 uM. 2d. Compound. 46 nL. MLSMR follow-up library; 0.64 - 10,000 uM. 3. Time. 15 sec, 1000rpm. Centrifuge. 4. Time. 5 min. Incubation at room temperature. 5. Detector. Fluorescence. (Read 1), Ex/Em = 480 nm / 540 nm. 6. Time. 30 min. Incubation at room temperature. 7. Detector. Fluorescence. (Read 2), Ex/Em = 480 nm/ 540 nm. 8. Reagent. 1uL. Dispense either [4x] 10 uM cAMP or buffer. 9. Time. 15 sec, 1000 rpm. Centrifuge. 10. Time. 5 min. Incubation at room temperature. 11. Detector. Fluorescence. (Read 3), Ex/Em = 480 nm / 540 nm. 12. Time. 30 min. Incubation at room temperature. 13. Detector. Fluorescence. (Read 4), Ex/Em = 480 nm / 540 nm. NOTES (numbers refer to Sequence numbers above; values are from representative experiments) 1. Medium-binding black solid-bottom Greiner plates (789176-F). Dispense 3 uL of [1x] 250 nM Rap1B-BODIPY-GDP, and 50 uM GDP into columns 1 to 48. 2a. Control compound cAMP (6,572 uM, column 3, rows 1 to 32) single pin-transferred for a [final] of 50 uM. 2b. […]
In the case of `COc1cc(OC)c(CNC2CCCCCC2)cc1Br`, the Potency entry was “inactive”.
Same read-out and setting: for `CCc1nc(C)cn1S(=O)(=O)c1cc(C)c(OC)cc1C` the value was “inactive”; for `COc1ccccc1N1CCN(c2ncnc3onc(-c4ccc(F)cc4)c23)CC1`, “inactive”.
On to `CC1CCCCC1NC(=O)COC(=O)c1c2c(nc3ccccc13)/C(=C/c1ccco1)CC2` (stereo not given), for which the Potency result is “inactive”.
As for `Cc1ccc(S(=O)(=O)N2CCN(C(=O)CC(C)n3nc(C)c(Cl)c3C)CC2)cc1` (stereo not given), the activation was 6.22% [at 30.8 µM] (inactive).
On the same count and under the same terms, to `CN(Cc1ccccc1F)c1nc(-c2cccs2)nc2ccccc12` belongs 4.35% [at 30.8 µM] (inactive).
Regarding `CCc1nc2c(OCc3ccc(C#N)cc3)cccn2c1N(C)C(=O)c1ccc(C)cc1`, the Potency entry was “inactive”.
With `CCOC(=O)c1sc(N=NC2=C(O)CCCC2=O)c(C(=O)OCC)c1C`, the activation was 6.27% [at 30.8 µM] (inactive).
Consider `O=C1Nc2c(Cl)cc(Cl)cc2C1=O`, for which the Potency is 31.6 µM (active).
Take `COc1ccccc1CNC(=O)CCCn1nc(C)c2c(C)n(-c3ccc(C)cc3)nc2c1=O`: the Potency result was “inactive”.
On the same count and under the same terms, to `CC(C)CC1C(=O)N(Cc2cn(CCC3OCCCO3)nn2)CCS(=O)(=O)N1Cc1ccc(-c2ccccc2)cc1` (stereo not given) belongs “inactive”.
As for `CC1CC1C(=O)OCC(=O)NNC(=O)COc1ccc(Br)cc1` (stereo not given), the activation is 28.1% [at 30.8 µM] (inactive).
Regarding `Cc1ccc(N2NC(=O)/C(=C\c3cc4c(cc3[N+](=O)[O-])OCO4)C2=O)cc1C`, the Potency result is “inactive”.
Same read-out and setting: to `O=C(O)C(c1ccccc1)N1C(=O)/C(=C\c2ccc(O)c(O)c2)SC1=S` (stereo not given) belongs “inactive”.
For the compound `Cc1ccc(C(=O)O/N=C(\c2ccccc2)c2cccnc2)cc1`, the activation is 8.08% [at 30.8 µM] (inactive).
For `COc1cc2ccccc2cc1C(=O)N1CC(C)CC(C)C1` (stereo not given), the activation is 27.4% [at 30.8 µM] (inactive).
For the compound `COC(=O)c1ccc(NC(=O)CCOc2ccccc2)cc1`, the Potency result was “inactive”.
On the same count and under the same terms, for `COc1ccccc1/C=C/C=C1\Oc2c(ccc(O)c2CN2CCN(CCO)CC2)C1=O` the value was 39.8 µM (active); for `COc1cc(/C=C2\SC(=S)N(NS(=O)(=O)c3ccc(C)cc3)C2=O)cc(OC)c1OC`, “inactive”.
Turning to `Cc1ccc(NC(=O)CN2C(=O)N/C(=C/c3ccccc3OCc3cccc(C(=O)O)c3)C2=O)cc1`, the activation is 5.98% [at 30.8 µM] (inactive).
On to `CC1(Cc2ccc(Cl)cc2)C(=O)Nc2ccc(-c3cccnc3)cc21` (stereo not given), for which the Potency result is “inactive”.
Still for that read-out and setting: for `CC(C)CNC(=O)c1c(-c2ccccc2)c(-c2ccccc2)nn(C)c1=O` the value was “inactive”.
In the case of `CN(C(=O)CSc1nc(-c2ccc(C(C)(C)C)cc2)c(C#N)c(=O)[nH]1)C1CCCCC1`, the Potency entry was “inactive”.
Consider `Cc1ccc(-c2csc(NS(=O)(=O)c3cccc(F)c3)n2)o1`, for which the activation was 14.9% [at 30.8 µM] (inactive).
On to `CCOC(=O)c1oc2ccccc2c1CN1CCN(C(=O)c2ccccc2)CC1`, for which the Potency entry is “inactive”.
As for `CSc1ccccc1NC(=O)COc1ccccc1C`, the activation was 4.86% [at 30.8 µM] (inactive).
For `Nc1ccc(-c2c3ccc(=O)cc-3oc3cc(O)ccc23)c(C(=O)O)c1`, the Potency was 31.6 µM (active).
For `CC(C)CNc1cc(Cl)c(S(=O)(=O)NCC(C)C)cc1C(=O)O`, the activation was -0.574% [at 30.8 µM] (inactive).
For `Cc1cccc(NC(=O)c2c(NC(=O)C(F)(F)F)sc3c2CCCCC3)c1`, the Potency result was “inactive”.
Still for that read-out and setting: to `COc1cn(CC(=O)Nc2cccc(C)c2C)c(CN2CCCCC2)cc1=O` belongs “inactive”; to `CC[n+]1c(/C=C/C=C/N(C(C)=O)c2ccccc2)sc2cc(OC)ccc21`, 50.1 µM (active).
In the case of `Cc1onc(-c2c(F)cccc2Cl)c1C(=O)OCC(=O)N(C)c1ccccc1`, the activation is 12.2% [at 30.8 µM] (inactive).
For the compound `O=C(CSc1nc2c([nH]c3ccccc32)c(=O)n1-c1ccccc1F)Nc1cccc(Cl)c1`, the Potency entry was “inactive”.
As to `C#Cc1ccc([C@@H]2C=C(C(=O)NCc3nc4ccccc4[nH]3)O[C@H](OCC)[C@H]2CCCO)cc1`, the activation was 30.9% [at 30.8 µM] (inactive).
Turning to `Cc1cc(/C=N/NC(N)=S)c(O)c(/C=N/NC(N)=S)c1`, the Potency was 6.31 µM (active).
Turning to `O=C(CSCC(=O)N1CCOCC1)Nc1nc(-c2ccccc2)cs1`, the Potency entry is “inactive”.
On the same count and under the same terms, for `C=CCc1c(C)c(C#N)c2nc3ccccc3n2c1N1CCCCC1` the value was “inactive”.
On to `O=C(CSc1nnc(CCc2ccccc2)n1-c1ccc(Cl)cc1)NCc1ccccc1`, for which the Potency entry is “inactive”.
On the same count and under the same terms, to `CCc1nnc(NS(=O)(=O)c2ccc(Nc3ccc([N+](=O)[O-])c4nonc34)cc2)s1` belongs “inactive”; to `COc1c(-c2ccccc2)oc2c(ccc3occc32)c1=O`, “inactive”.
